Compound activity (PubChem)
Most compounds without a hit are left out; they make up all but 11% or so of the library.
G9a inh = inhibitors of human histone lysine methyltransferase G9a | G9a H3K9 monomethylation, AlphaScreen, 2 h | Potency, µM (highest dose often 102 µM), for the others: top-dose activity, negative = inhibition, actives largely listed as inhibitors | AID 504332 | Q96KQ7 | 8.8% of 350,000 active; note: potency is the fitted concentration of half-maximal effect; nearly all actives have a fitted effect of over 75% in size
Target sequence (Q96KQ7 913-1193 limits assumed): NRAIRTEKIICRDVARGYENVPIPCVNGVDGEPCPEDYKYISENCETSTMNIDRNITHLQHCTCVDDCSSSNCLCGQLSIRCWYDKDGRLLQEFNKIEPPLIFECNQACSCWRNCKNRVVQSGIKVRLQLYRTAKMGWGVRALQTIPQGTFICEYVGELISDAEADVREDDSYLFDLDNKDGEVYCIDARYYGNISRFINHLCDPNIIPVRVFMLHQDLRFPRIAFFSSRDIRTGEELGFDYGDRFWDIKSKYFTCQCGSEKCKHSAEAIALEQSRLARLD
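Compounds were preincubated with 20 nM G9a for 15 min, after which biotinylated H3K9 peptide (500 nM) and SAM (20 uM) started a 2 h room-temperature reaction. Monomethylated product was quantified by antibody-based AlphaScreen chemiluminescence.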
Tau fluor counter = counter-screen for tau fibril formation inhibitors; tau K18 P301L Alexa594 fluorescence, heparin fibrillization; Potency, µM (series often up to 57.7 µM), for the others: at the highest dose activity change, negative = decrease; 0.93% of 280,000 active; AID 1463; note: potency is the fitted concentration of half-maximal effect; nearly all actives have a fitted effect of over 55% in size
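Human tau K18 P301L (15 uM unlabeled, 0.24 uM Alexa 594-labeled) in 100 mM sodium acetate pH 7 with 20 uM heparin, 6 hr at 37 C. ThT 30 uM added, 1 hr ambient; Alexa 594 FP and total fluorescence read at 555/632 nm.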
Tau FP inhib = tau fibrillization inhibition (FP). AID 1468. P10636. 0.39% of 280,000 active. K18 P301L tau heparin fibrillization, Alexa594 FP, 6 h. Potency, µM (highest dose often 57.7 µM), for the others: at the highest dose activity, negative = inhibition, actives largely listed as inhibitors; note: potency is the fitted concentration of half-maximal effect; nearly all actives have a fitted effect of over 55% in size
Target sequence (P10636 561-689 P618L limits assumed): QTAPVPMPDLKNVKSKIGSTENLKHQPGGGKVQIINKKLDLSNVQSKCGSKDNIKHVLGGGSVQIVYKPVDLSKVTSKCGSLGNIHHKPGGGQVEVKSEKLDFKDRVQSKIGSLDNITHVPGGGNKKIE
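Quantitative HTS format: compounds meet 15 uM recombinant K18 P301L tau and Alexa 594-tau tracer in 100 mM sodium acetate pH 7; 20 uM heparin triggers fibrillization at 37 C over 6 hr; FP gives the signal.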
Coupling enz = coupling enzyme interference in Giardia aldolase counter-screen; coupling enzyme system counterscreen, AmpLite Red fluorescence; 0.67% of 290,000 active; activity change, negative = inhibition, % at 58.2 µM, hits read low; AID 2472; in the data active = activity change below about -30%
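Counterscreen of the coupled detection system alone, without aldolase: glyceraldehyde-3-phosphate coupling enzymes plus AmpLite Red readout. Compounds at 57.5 uM final, 10 min RT preincubation, 20 min RT reaction, fluorescence 525/598 nm.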
Sfp inh = Sfp phosphopantetheinyl transferase inhibition | AID 1490 | Potency, µM, inactives show largest response in the series, negative = inhibition, hits mostly inhibitors | Biochemical Sfp PPTase activity, qHTS | 3.5% of 310,000 active;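 note: the enzyme is Sfp with the accession as filed and its product quenches rhodamine fluorescence; potency is the fitted concentration of half-maximal effect; 0% = enzyme reaction without inhibitor and -100% = no enzyme wells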
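Reaction rates are the 30-min fluorescence difference (ex 525, em 598 nm) in wells containing 15 nM Sfp, 5 uM rhodamine-CoA and 12.5 uM BHQ-2-YbbR at pH 7.6 with 10 mM MgCl2.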
Tau fibril ThT = inhibitors of human tau fibril formation, thioflavin T binding | recombinant tau K18 P301L, heparin-induced fibrillization, ThT fluorescence | Potency, µM (titrated, usually from 57.4 µM), for the others: top-dose activity, negative = inhibition, hits mostly inhibitors | 2.1% of 270,000 active | AID 1460; note: potency is the fitted concentration of half-maximal effect; nearly all actives have a fitted effect of over 55% in size
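Fibril formation assay: tau K18 P301L at 15 uM with trace Alexa 594 label, heparin inducer 20 uM, pH 7 sodium acetate buffer, 37 C for 6 hr; endpoint ThT signal.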
The depositor's hits bear a star; [ ] = dose if it differs, or a comment. Unless noted, calls come from the whole dose curve; as a rule, active = well fitted curve in the direction sought with a large enough effect; inconclusive = small, poorly fitted or top-dose-only effect, or another doubt; inactive = no such curve, though single readings can be large; an effect the other way counts as inactive or inconclusive. Unless noted, % is set by controls: 0 for no effect and ±100 for the full control effect.

Screening COc1ccc(CNC(=O)c2cc3c(=O)[nH]c4ccccc4c3n2C)c(OC)c1 returned G9a inh -19.0%[59 µM], Tau fluor counter -14.2%, Tau FP inhib 0.0% and Tau fibril ThT inconclusive.
For CC(C)(C)C(=O)Nc1nnc(-c2ccccc2)c(-c2ccccc2)n1 the results were Tau fluor counter -10.4%, Tau FP inhib -12.6%, Coupling enz 0.9, Sfp inh -0.8% and Tau fibril ThT -7.1%.
Screening Cc1cc2n(n1)SC(Nc1ccc(F)c(Cl)c1)N2 (stereo not given) returned G9a inh 1.41µM*, Tau fluor counter -14.6%, Tau FP inhib 3.9%, Coupling enz 2.7, Sfp inh inconclusive and Tau fibril ThT -2.9%.
`Oc1cc(-c2ccccc2)c2ccccc2c1` gave G9a inh -0.2%[59 µM], Tau fluor counter inconclusive, Tau FP inhib inconclusive, Coupling enz -60.3*, Sfp inh -15.2% and Tau fibril ThT 14.1µM*.
For N#Cc1cc2c(nc1SCC(N)=O)CCCCC2 the results were G9a inh 79.4µM*, Tau fluor counter -9.5%, Tau FP inhib -1.9%, Coupling enz 3.9, Sfp inh 10.4% and Tau fibril ThT -13.1%.
C=CCON/C(CCC)=C1\C(=O)C(C(=O)OC)C(C)(C)CC1=NC (stereo not given) was read as G9a inh -23.3%, Tau fluor counter -6.0%, Tau FP inhib -7.2%, Coupling enz 5.5, Sfp inh 6.4% and Tau fibril ThT -2.6%.
For Cc1cc(SCC(=O)NC(=O)NCc2ccco2)nc2ccccc12 the results were G9a inh inconclusive, Tau fluor counter -19.7%, Tau FP inhib -2.7%, Coupling enz -1.3, Sfp inh 25.1µM* and Tau fibril ThT inconclusive.
Screening O=C(NC(Cc1ccccc1)C(=O)O)/C(=C\c1ccco1)NC(=O)c1ccccc1 (stereo not given) returned G9a inh inconclusive, Tau fluor counter -3.6%, Tau FP inhib 0.5%, Coupling enz -3.1, Sfp inh 35.5µM* and Tau fibril ThT -6.8%.
Screening COc1cccc([C@@H]2Oc3ccc(Br)cc3C(=O)[C@H]2OC(=O)NS(=O)(=O)c2ccc(C)cc2)c1 returned Tau fluor counter -6.9%, Tau FP inhib 7.8%, Coupling enz -0.2, Sfp inh 9.1% and Tau fibril ThT -5.6%.
Screening Cc1nnsc1S(=O)(=O)Cc1ccccc1C(F)(F)F returned G9a inh -8.4%[12.7 µM], Tau fluor counter -0.8%, Tau FP inhib 1.7%, Coupling enz 2.3, Sfp inh 19.9% and Tau fibril ThT 0.6%.
For Cc1[nH]c(C)c(S(=O)(=O)NCC(C)c2ccccc2)c1C(=O)N1CCCCC1 (stereo not given) the results were Sfp inh 5.5%.
`Cc1noc(C)c1C(=O)N1CCC2(CC1)CN(c1ccccn1)C2` gave G9a inh 3.0%[12.7 µM], Coupling enz 1.4 and Sfp inh 4.9%.
Screening NS(=O)(=O)c1ccc(Nc2nc(-c3ccc(O)cc3)cs2)cc1 returned G9a inh inconclusive, Tau fluor counter inconclusive, Tau FP inhib 20.3%, Coupling enz -8.5, Sfp inh -23.7% and Tau fibril ThT 12.6µM*.
Screening COc1cccc(-c2nc(NC(C)C)c3ccccc3n2)c1O returned G9a inh inconclusive, Tau fluor counter 15.8µM*[quencher], Tau FP inhib 9.9%, Coupling enz -0.9, Sfp inh -3.1% and Tau fibril ThT 17.8µM*.
COCCN1CCn2c(nc3cc(NC(=O)c4ccc(OC)cc4)ccc32)C1 was read as G9a inh inconclusive, Tau fluor counter -25.5%, Tau FP inhib 5.9%, Coupling enz -5.4, Sfp inh 1.4% and Tau fibril ThT inconclusive.
COc1ccc(-c2noc(COc3ccc4c(c3)OCO4)n2)cc1 was read as G9a inh 16.5%[59 µM], Tau fluor counter -29.5%, Tau FP inhib inconclusive, Coupling enz -4.4, Sfp inh 10µM* and Tau fibril ThT inconclusive.
Screening CCN(CC)CCNC(=O)CCN1N=C(c2ccccc2)CCC1=O returned G9a inh -3.1%, Coupling enz 0.3 and Sfp inh -14.1%.
COc1cccc(N2CCN(c3cnc4ccccc4n3)CC2)c1 was read as G9a inh 74.3%, Tau fluor counter inconclusive, Tau FP inhib 9.0%, Coupling enz 0.7, Sfp inh 79.4µM* and Tau fibril ThT inconclusive.
For Cc1cc(C)cc(OCC(=O)OCC(=O)N(CC(C)C)c2c(N)n(Cc3ccccc3)c(=O)[nH]c2=O)c1 the results were G9a inh 50.1µM*.
For CCOc1ccc(-c2nnc3ccc(SCC(=O)Nc4nc5ccc(C)cc5s4)nn23)cc1 the results were G9a inh 44.7µM*, Tau fluor counter inconclusive, Tau FP inhib inconclusive, Coupling enz -1.7, Sfp inh inconclusive and Tau fibril ThT -6.7%.
`O=c1cnnc(N/N=C/C2CC=CCC2)[nH]1` (stereo not given) gave G9a inh 55.9%, Tau fluor counter -11.4%, Tau FP inhib -16.1%, Coupling enz -0.3, Sfp inh 44.7µM* and Tau fibril ThT -12.6%.
`Cc1ccc(C2/C(=C(\O)c3ccc4c(c3)OCCO4)C(=O)C(=O)N2CC2CCCO2)cc1` (stereo not given) gave G9a inh 50.1µM* and Sfp inh 0.6%.
For CCSc1nc2ccc(N3C(=O)C4C5C=CC(C5)C4C3=O)cc2s1 (stereo not given) the results were G9a inh 11.2µM*, Tau fluor counter -12.3%, Tau FP inhib -3.3%, Coupling enz -0.9, Sfp inh 4.2% and Tau fibril ThT -15.3%.
For Cc1ccc(-c2ccc(CCC(=O)O)n2C(C)C)cc1 the results were G9a inh 79.4µM*, Tau fluor counter -15.2%, Tau FP inhib -7.8%, Coupling enz 11.4, Sfp inh 17.3% and Tau fibril ThT inconclusive.
COc1ccccc1C(=O)NCC(c1cccs1)N1CCc2ccccc21 (stereo not given) was read as G9a inh 50.1µM*.
`COc1ccc(-c2cn(-c3ccc(C)c(C)c3)c(=S)[nH]2)cc1OC` gave G9a inh 8.91µM*, Coupling enz 1.8 and Sfp inh 79.4µM*.
Screening Cc1cccc(CN2C(=O)N/C(=C/c3ccc(C)s3)C2=O)c1 returned G9a inh 0.9%[12.7 µM], Tau fluor counter -25.6%, Tau FP inhib 7.8%, Coupling enz 3.5, Sfp inh -24.2% and Tau fibril ThT inconclusive.
Screening CCOc1ccc(-c2[nH]ncc2Oc2cccc(OC)c2)c(O)c1 returned G9a inh -4.3%[2.33 µM], Tau fluor counter 15.8µM*[quencher], Tau FP inhib inconclusive, Coupling enz -8.0, Sfp inh 14.7% and Tau fibril ThT inconclusive.
`C[N+](C)(C)C(Cc1c[nH]c2ccccc12)C(=O)[O-]` (stereo not given) gave G9a inh 14.7%[59 µM], Tau fluor counter 3.1%, Tau FP inhib -1.6%, Coupling enz 1.0, Sfp inh 15.3% and Tau fibril ThT 1.3%.
